Compound activity as filed in PubChem BioAssay.
The list is not random: actives were taken first. Their share in the collection is about 7%.
HP1b chromo inh: HTS for Inhibitors of HP1-beta Chromodomain Interactions with Methylated Histone Tails; Chromobox protein homolog 1 (Homo sapiens), P83916; AlphaScreen HP1-beta / biotin-H3K9me3 peptide binding; Potency, µM (top dose mostly 114 µM), without a hit: top-dose activity change, negative = inhibition, usual class: inhibitors; 390,000 compounds, 0.56% hits; note: potency is the fitted concentration of half-maximal effect; nearly all actives have a fitted effect of over 70% in size
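AlphaScreen: HP1-beta (50 nM) preformed 30 min with biotin-H3(1-18)K9me3 peptide (50 nM) in PBS pH 7.4, 0.01% Tween-20. Compound added for 30 min at RT, then streptavidin donor/nickel chelate acceptor beads (10 ug/mL) for 30 min.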
BAZ2B block: qHTS Assay for Inhibitors of BAZ2B | Potency, µM (series often up to 114 µM), for inactives: at the top dose activity change, negative = inhibition, actives largely listed as inhibitors | 360,000 compounds, 4.4% hits | AID 504333, 2011 | AlphaScreen BAZ2B-H3K14Ac peptide displacement; note: potency is the fitted concentration of half-maximal effect; % is set by controls: 0 for no effect and ±100 for the full control effect; nearly all actives have a fitted effect of over 60% in size
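BAZ2B (50 nM) with biotin-H3(5-23)K14Ac peptide (50 nM) in PBS pH 7.4, 0.01% Tween-20, preformed 30 min, then compound 30 min at room temperature; top concentration 110uM. AlphaScreen streptavidin donor/nickel chelate acceptor beads (10 ug/mL final), 20 min dark, signal read.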
JMJD2A Tudor inh: qHTS Assay for Inhibitors of JMJD2A-Tudor Domain | Lysine-specific demethylase 4A (Homo sapiens), O75164 | AlphaScreen JMJD2A-Tudor / H3K4me3 peptide binding | 390,000 compounds, 4.4% hits | Potency, µM (highest dose often 114 µM), inactives show at the highest dose activity change, negative = inhibition, actives largely listed as inhibitors; note: potency is the fitted concentration of half-maximal effect; % is set by controls: 0 for no effect and ±100 for the full control effect; nearly all actives have a fitted effect of over 50% in size
PI5P4K alpha inh: qHTS for Inhibitors of phosphatidylinositol 5-phosphate 4-kinase (PI5P4K). Phosphatidylinositol 5-phosphate 4-kinase type-2 alpha (Homo sapiens), P48426. PI5P4Kalpha enzyme, ADP-Glo luminescence, 60 min; hits give low values. max response, %. 330,000 compounds, 1.2% hits; active = max response of -50% or lower; inconclusive = between -30% and -50%; inactive = -30% or higher; note: value at the top dose of about 77 µM; % is set by controls: 0 for no effect and ±100 for the full control effect
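ADP-Glo luminescence end-point after a 60 min room-temperature kinase reaction. PI5P4Kalpha and substrate in HEPES pH 7.4 buffer with EGTA, 0.1% CHAPS and 5% DMSO; ATP at 5 microM final.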
PLK1 PBD inh: qHTS for Inhibitors of PLK1-PDB (polo-like kinase 1 - polo-box domain): Primary Screen; Plk1 PBD binding of FITC phosphopeptide, fluorescence polarization; Potency, µM, inactives show max response, negative = inhibition, actives largely listed as inhibitors; 360,000 compounds, 2.8% hits; note: potency is the fitted concentration of half-maximal effect; series mostly up to about 57 µM; % is set by controls: 0 for no effect and ±100 for the full control effect; nearly all actives have a fitted effect of over 65% in size
KAT2A inh: qHTS Assay for Inhibitors of GCN5L2; Histone acetyltransferase KAT2A (Homo sapiens), Q92830; GCN5L2 HAT assay, ThioGlo1 CoA-SH fluorescence; Potency, µM (titrated, usually from 58.9 µM), inactives show top-dose activity change, negative = inhibition, most hits filed as inhibitors; 390,000 compounds, 0.21% hits; note: potency is the fitted concentration of half-maximal effect; % is set by controls: 0 for no effect and ±100 for the full control effect
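Titration-based screen in which CoA formation is detected via maleimide probe ThioGlo1 (50uM) turning fluorescent on thiol reaction; substrates H3(1-25) 75uM and acetyl-CoA 70uM, GCN5L2 20nM, 20 min incubation at room temperature.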
* hit, by the source's call; [ ] = another dose, or the depositor's remark. Unless noted, calls come from the whole dose curve; as a rule, active = well fitted curve in the direction sought with a large enough effect; inconclusive = small, poorly fitted or top-dose-only effect, or another doubt; inactive = no such curve, though single readings can be large; an effect the other way counts as inactive or inconclusive.

For CCN(CC)CCOc1ccc(/C(=C(/Cl)c2ccccc2)c2ccccc2)cc1 the results were HP1b chromo inh inconclusive, BAZ2B block inconclusive, JMJD2A Tudor inh 56µM*, PI5P4K alpha inh 2, PLK1 PBD inh -13% and KAT2A inh -7%.
Screening OCc1c[nH]c(=S)n1CCOc1cccc(C(F)(F)F)c1 returned HP1b chromo inh 16%, BAZ2B block -25%, JMJD2A Tudor inh 22µM*, PI5P4K alpha inh 1, PLK1 PBD inh -23% and KAT2A inh -5%.
CCN1CCN(C(=O)c2ccc3c(c2)N(Cc2cccc(F)c2)C(=O)c2ccccc2S3)CC1 was read as HP1b chromo inh 17%, BAZ2B block -18%, JMJD2A Tudor inh 79µM* and KAT2A inh -11%.
COc1cc(NC(=O)C/C(C)=N/NC(=O)C(=O)NC2CCCCC2)c(OC)cc1Cl was read as HP1b chromo inh 37%, BAZ2B block inconclusive, JMJD2A Tudor inh 3%, PI5P4K alpha inh 0, PLK1 PBD inh 4% and KAT2A inh -4%.
`CCCOc1ccc(-c2nc(SC)[nH]c(=O)c2C#N)cc1OC` gave HP1b chromo inh 54%, BAZ2B block -14%, JMJD2A Tudor inh -17% and KAT2A inh -6%.
`CCOc1cc(C(=O)Nc2ccc(S(=O)(=O)Nc3nnc(CC)s3)cc2)cc(OCC)c1OCC` gave HP1b chromo inh 44%, BAZ2B block -1%, JMJD2A Tudor inh 25µM*, PI5P4K alpha inh -4, PLK1 PBD inh -13% and KAT2A inh -13%.
For CSCCC(NC(=O)c1ccccc1Cl)C(=O)NNC(=O)c1ccncc1 (configuration not stated) the results were HP1b chromo inh 24%, BAZ2B block 11%, JMJD2A Tudor inh -8%, PI5P4K alpha inh 10, PLK1 PBD inh -7% and KAT2A inh -3%.
For Cc1ccc(C(c2nnnn2Cc2ccccc2)N2CCN(Cc3ccncc3)CC2)cc1 (configuration not stated) the results were HP1b chromo inh 30% and JMJD2A Tudor inh -35%.
For COCCn1nnnc1C(c1ccc2ncccc2c1)N1CCc2ccccc21 (configuration not stated) the results were HP1b chromo inh 11%, BAZ2B block -36%, JMJD2A Tudor inh -23%, PLK1 PBD inh 0% and KAT2A inh -4%.
C#CCOCCOCCOCCNc1nc(N2CCN(C(=O)[C@H]([C@@H](C)CC)n3cc([C@@H](N)CO)nn3)CC2)nc(N2CCN(C(=O)[C@H]([C@@H](C)CC)n3cc([C@@H](N)CC(C)C)nn3)CC2)n1 was read as HP1b chromo inh 29%, BAZ2B block 50µM*, JMJD2A Tudor inh 50µM*, PI5P4K alpha inh 0, PLK1 PBD inh -12% and KAT2A inh 4%.
For O=C1c2ccccc2C(=O)N1C1C=CC=CC=C1 the results were PI5P4K alpha inh -2 and PLK1 PBD inh 30µM*.
`Cc1ccc(S(=O)(=O)Nc2nc(C)c(C(=O)NNS(=O)(=O)c3ccccc3)s2)cc1` gave HP1b chromo inh 27%, BAZ2B block -34%, JMJD2A Tudor inh -13%, PI5P4K alpha inh 2, PLK1 PBD inh -1% and KAT2A inh -8%.
Screening COc1ccccc1Cc1nnc(NC(=O)C2CCN(C(=O)c3ccco3)CC2)s1 returned HP1b chromo inh inconclusive, BAZ2B block -20%, JMJD2A Tudor inh -11%, PI5P4K alpha inh -26, PLK1 PBD inh 27µM* and KAT2A inh -13%.
Cc1cc(C)c(C)c(S(=O)(=O)N2CCC(C(=O)N3CCN(c4ccc(F)cc4)CC3)CC2)c1C was read as HP1b chromo inh 6%[57 µM], JMJD2A Tudor inh -21%, PI5P4K alpha inh 2 and PLK1 PBD inh -3%.
For O=C(CSc1cccc2cccnc12)OCC(=O)c1ccccc1 the results were HP1b chromo inh -6%, BAZ2B block 1%[57.1 µM], JMJD2A Tudor inh 35µM*, PI5P4K alpha inh 0, PLK1 PBD inh 21µM* and KAT2A inh -7%.
Screening Cc1ccc(CNn2cn[nH]c2=S)cc1 returned HP1b chromo inh 38%, JMJD2A Tudor inh 8.9µM*, PI5P4K alpha inh 8 and PLK1 PBD inh 2%.
`COc1ccc(/C=N/n2c(-c3n[nH]c4c3CCC4)n[nH]c2=S)c(OC)c1OC` gave HP1b chromo inh inconclusive, BAZ2B block -10%, JMJD2A Tudor inh 4.5µM*, PI5P4K alpha inh -23, PLK1 PBD inh inconclusive and KAT2A inh -15%.
For CC(=O)c1cccc(NC(=O)CN2C(=O)CC(c3ccc(C)cc3C)=Nc3ccccc32)c1 the results were HP1b chromo inh -2%, BAZ2B block -28%, JMJD2A Tudor inh inconclusive and KAT2A inh 1%.
`CCn1c(-c2ccc(S(=O)(=O)N3CCOCC3)cc2)csc1=Nc1ccc(C)c(Cl)c1` gave HP1b chromo inh -1%, BAZ2B block -6%, JMJD2A Tudor inh -16% and KAT2A inh 3%.
For c1ccc(Sc2cccc3ccccc23)c(CNC2=NCCN2)c1 the results were HP1b chromo inh -21%, BAZ2B block inconclusive, JMJD2A Tudor inh 32µM*, PI5P4K alpha inh 0, PLK1 PBD inh -1% and KAT2A inh -20%.
O=C(NC(c1ccccc1)c1ccccc1)c1ccc(S(=O)(=O)C(F)F)cc1 was read as HP1b chromo inh 27%, BAZ2B block 9%, JMJD2A Tudor inh -7%, PI5P4K alpha inh 2, PLK1 PBD inh -6% and KAT2A inh -3%.
Screening O=[N+]([O-])c1c(Nc2ccccc2O)cc(Cl)c2nonc12 returned HP1b chromo inh inconclusive, BAZ2B block inconclusive, JMJD2A Tudor inh inconclusive, PI5P4K alpha inh inconclusive, PLK1 PBD inh 3µM* and KAT2A inh -28%.
Screening Cc1ccc(OCc2nc(C#N)c(N3CCCCC3)o2)cc1 returned HP1b chromo inh inconclusive, BAZ2B block 28µM*, JMJD2A Tudor inh inconclusive, PI5P4K alpha inh -2, PLK1 PBD inh -7% and KAT2A inh -4%.
Screening Cc1[nH]n(C(N)=S)c(=O)c1N=Nc1cccc(Cl)c1 returned HP1b chromo inh -1%, BAZ2B block -4%, JMJD2A Tudor inh -26%, PI5P4K alpha inh -9, PLK1 PBD inh inconclusive and KAT2A inh 24%.
Screening O=c1cc(CN2CCc3ccccc3C2)nc2sccn12 returned HP1b chromo inh 42%, BAZ2B block 7%, JMJD2A Tudor inh -6%, PI5P4K alpha inh -2, PLK1 PBD inh -2% and KAT2A inh 2%.
